Rows were chosen to be rich in hits. Some 6.1% of all compounds tested hit in one or more screens of this group.
Gal4-VP16 FLuc – inhibits Gal4-VP16 luciferase reporter, ROR gamma counter-screen | Potency, µM (doses to about 53.6 µM), for inactives: top-dose activity, negative = inhibition, usual class: inhibitors | Drosophila S2 Gal4-VP16 UAS-luciferase, luminescence, 20 h | 3.5% of 310,000 active;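 also: Gal4-VP16 expression switched on by copper sulfate through the metallothionein promoter; % is scaled to controls: 0 for no effect and ±100 for the full control effect; nearly all actives have a fitted effect of over 50% in size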
ATXN2 expr inh – inhibitors of ATXN2 expression; HEK-293 ATXN2-luciferase reporter, luminescence, 24 h; Potency, µM (top dose mostly 57 µM), for the others: top-dose activity change, negative = inhibition, actives largely listed as inhibitors; 0.72% of 360,000 active; AID 1745845; also: % is scaled to controls: 0 for no effect and ±100 for the full control effect; nearly all actives have a fitted effect of over 55% in size
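qHTS (up to 57 uM final) was run with 24 h compound exposure of reporter cells at 37 °C. Each well was multiplexed: SteadyGlo luminescence measured ATXN2-luciferase expression after a fluorogenic Gly-Phe-AFC viability readout (25 uM final).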
TGFb inhibitor – inhibitors of TGF-b signaling | Potency, µM (series often up to 46.1 µM), for inactives: at the top dose activity, negative = inhibition, hits mostly inhibitors | 1.2% of 410,000 active | HepG2 CAGA-GFP TGF-b/SMAD3 reporter, GFP fluorescence, 18 h; TGF-beta stimulated, 500 pg/mL final | AID 588855; also: % is scaled to controls: 0 for no effect and ±100 for the full control effect; nearly all actives have a fitted effect of over 65% in size
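Smad-responsive CAGA-GFP expression was quantified in HEPG2 cells exposed to compounds and 500 pg/mL final TGF-beta for 18 h at 37 degrees C; unstimulated wells defined full inhibition.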
S2 tox – reduces viability in counter-screen for ATXN expression inhibitors. S2 cells (HEK-293 line with an ATXN2-luciferase reporter) viability, CellTiter-Fluor protease fluorescence, 24 h. Potency, µM (top dose mostly 56.7 µM), most hits filed as cytotoxic. 0.49% of 400,000 active. AID 651635; also: nearly all actives have a fitted effect of over 40% in size
HepG2 tox – kills HepG2 cells in TGF-b inhibitor counter-screen; AID 588856; Potency, µM (top dose mostly 46.1 µM), inactives show at the top dose activity change, negative = cytotoxicity, most hits filed as cytotoxic; 0.76% of 410,000 active; HepG2 CAGA-GFP viability, ATP luminescence, 18 h
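HepG2 CAGA-GFP cells (1000/well, DMEM with 1% FBS) received compound, then TGF-beta at 500 pg/mL final, and were incubated 18 hours at 37 degrees C. Viability was read by CellTiter-Glo luminescence. Media-only wells were set as complete cell-killing and DMSO as no toxicity.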
RORgamma inh – ROR gamma (mouse) transcription inhibition; Drosophila S2 Gal4-RORgamma UAS-luciferase reporter, 20 h; P51450; 5.4% of 310,000 active; AID 2551; Potency, µM (series often up to 53.6 µM), inactives show at the highest dose activity change, negative = inhibition, hits mostly inhibitors; also: % is scaled to controls: 0 for no effect and ±100 for the full control effect; nearly all actives have a fitted effect of over 60% in size
Target sequence (P51450 whole entry, looked up, the tested form may be a part): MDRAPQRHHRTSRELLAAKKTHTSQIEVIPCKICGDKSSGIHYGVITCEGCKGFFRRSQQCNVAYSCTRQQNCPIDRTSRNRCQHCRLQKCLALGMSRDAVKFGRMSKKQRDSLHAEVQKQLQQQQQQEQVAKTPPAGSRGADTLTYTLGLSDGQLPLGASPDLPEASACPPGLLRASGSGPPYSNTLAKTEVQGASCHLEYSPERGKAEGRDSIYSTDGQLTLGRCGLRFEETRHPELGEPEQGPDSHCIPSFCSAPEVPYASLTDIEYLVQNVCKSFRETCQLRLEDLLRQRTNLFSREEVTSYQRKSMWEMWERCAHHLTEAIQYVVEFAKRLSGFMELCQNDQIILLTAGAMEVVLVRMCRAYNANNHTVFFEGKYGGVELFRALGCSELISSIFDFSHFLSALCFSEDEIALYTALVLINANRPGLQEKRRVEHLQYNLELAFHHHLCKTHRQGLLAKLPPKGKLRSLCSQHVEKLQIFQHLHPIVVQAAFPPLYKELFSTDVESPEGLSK
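In this cell-based reporter format, copper sulfate (700 uM final) drives Gal4–ROR gamma fusion expression from a metallothionein promoter in Drosophila Schneider cells; compounds preincubated 1 hr, reporter read after 20 hr at ambient temperature.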
* marks the source's active call; other numbers are inactive results; i = inactive; ? = inconclusive; / = not tested or not shown; [ ] = dose if it differs, or a comment. Calls follow the shape of the dose curve; as a rule, active = well fitted curve in the direction sought with a large enough effect; inconclusive = small, poorly fitted or top-dose-only effect, or another doubt; inactive = no such curve, though single readings can be large; an effect the other way counts as inactive or inconclusive. Potency is read from the fitted curve at half-maximal effect.

SMILES | Gal4-VP16 FLuc | ATXN2 expr inh | TGFb inhibitor | S2 tox | HepG2 tox | RORgamma inh
O=C(N/N=C/c1c(O)n(Cc2ccccc2)c(=O)c2ccccc12)c1cccnc1 | -1% | 17µM* | 0% | / | -40% | 11µM*
Cc1cc(C)n(-c2nc(SCCN(C)C)c3c4c(sc3n2)CCCC4)n1 | 7.9µM* | ? | ? | ? | -109% | 2.8µM*
COc1ccc(/C=N/NC(N)=S)cc1 | ? | 14% | -4% | i | -1% | 11µM*
CN(C)S(=O)(=O)c1cccc(-c2cn3cc(Cl)ccc3n2)c1 | ? | 44% | -13% | i | -19% | 12%
CCOC(=O)c1sc(NC(=O)C(C)(C)C)cc1C | 0% | 75% | 5% | i | -26% | 23%
Cc1ccc(-n2nnnc2CNC(=O)c2cc(C(F)(F)F)cc(C(F)(F)F)c2)cc1C | / | / | ? | / | -27% | /
S=Cc1nc2ccccc2[nH]1 | / | / | -1% | / | -1% | /
Cc1ccc2nc(-c3ccc4c(c3)NC(=O)CO4)cn2c1 | ? | -35% | 27% | ? | -28% | ?
Cc1ccc(-n2ncc3c(N4CCCCCC4)ncnc32)cc1 | / | ? | -1% | i | -1% | /
CCCCN(C)CC(O)Cn1cc(/C=C/C(=O)c2ccc(C)cc2)c2ccccc21 (configuration not stated) | ? | / | 18µM* | / | 13µM* | ?
Cc1cc(C2=NNC(=NC3CCCCC3)SC2)c(C)n1-c1c(C)n(C)n(-c2ccccc2)c1=O | -27% | / | -29% | ? | -13% | -8%
Cc1ccc(S(=O)(=O)NCC2CCC(C(=O)NCCc3ccc(Cl)cc3)CC2)cc1 (configuration not stated) | / | / | -14% | / | -20% | /
Oc1cccc(/C=N\Nc2nncc(-c3ccccc3)n2)c1 | ? | 28% | -17% | i | -16% | -6%
Cc1nc2c(ccc3nc(NC(=O)c4ccc5c(c4)OCCO5)sc32)s1 | 0.089µM* | -1% | -1% | ? | -23% | 0.2µM*
CCN(CC(=O)NC(C)(C)C)Cc1nc2c(Br)cc(Br)cc2c(=O)[nH]1 | 3.2µM* | 18µM* | ? | ? | -14% | 0.71µM*
Cc1c(Cl)cccc1NC(=S)Nc1ccccn1 | ? | 4% | ? | i | 22% | 1µM*
COc1ccc(-n2c(=S)[nH]c3c(oc4ccccc43)c2=O)cc1 | 4.5µM* | 7% | 5% | i | 8% | 2.8µM*
Fc1ccc(Nc2nc3nonc3nc2Nc2cccc(C(F)(F)F)c2)cc1 | / | / | 0.71µM* | / | -109% | /
CCC(NC(=S)NC1CCCCC1)c1ccccc1 (configuration not stated) | 7.1µM* | / | / | / | / | 3.2µM*
Cc1ccc(C)c(N2CCN(C(=O)c3cn(CC(C)C)c(=O)c4c3c3ccccc3n4C)CC2)c1 | / | 1% | 0% | i | 0% | /
COc1ccc(C(=O)NC(=S)N(C)Cc2ccccc2)cc1Br | 0.71µM* | ? | 9% | ? | -8% | 0.4µM*
Cn1c(SCC(=O)NC2CC2)nnc1-c1cccs1 | 18µM* | -1% | -1% | i | -31% | ?
Cc1ccc(OCCn2cc(/C=N/NC(=O)c3ccncc3)c3ccccc32)cc1 | 11µM* | ? | ? | / | -29% | 5µM*
Clc1ccc(N=c2ssnc2Cl)cc1 | 11µM* | -30% | 14µM* | ? | -36% | ?
COc1ccc(-c2cn3cc(C)ccc3n2)cc1OC | ? | -11% | -19% | ? | -40% | 11µM*
CO[C@H]1COC(=O)[C@H]2CCCN2C(=O)[C@@H](C)COC(=O)C/C=C\[C@@H]1C | -10%[10 µM] | / | / | / | / | 1%[10 µM]
CC(=O)Nc1nc2ccccc2n1CCN1CCOCC1 | -12% | 4% | 2% | i | 2% | ?
COc1ccc(C(=O)NC(=S)Nc2ccc(CN3CCOCC3)cc2)cc1OC | -6% | / | -4% | i | -21% | ?
COc1ccc(CCN=C(N)C(C)c2ccccc2)cc1OC (configuration not stated) | 6% | -15% | -10% | i | 4% | -2%
